Measured values reported in the supplement of paper PMC8728848.
The entries come from a sample that favours the strongest signals as a whole.

Key:
Assay in all cases: glycan array binding signal (z-score within array); higher = stronger binding
Settings in all cases: glycan notation: IUPAC condensed, linker removed
Fuc(a1-2)Gal(b1-4)Glc = target: Fuc(a1-2)Gal(b1-4)Glc
Summary of the method: (§1)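 The binding signal is a Z-score computed within each array and averaged over linkers. Arrays of the same protein sequence at different concentrations or buffers were also averaged together. Data originate from 3228 arrays in the Consortium for Functional Glycomics database, kept only where the protein sequence was available.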

[1] = target: Fuc(a1-2)[Gal(a1-3)]Gal(b1-4)Glc
Summary of the method: as §1

Fuc(a1-3)GlcNAc = target: Fuc(a1-3)GlcNAc
Summary of the method: as §1

[2] = target: Fuc(a1-3)[Gal3S(b1-4)]GlcNAc
Summary of the method: as §1

Gal(a1-4)Gal(b1-4)Glc = target: Gal(a1-4)Gal(b1-4)Glc
Summary of the method: as §1

Gal(b1-3)Gal(b1-4)GlcNAc = target: Gal(b1-3)Gal(b1-4)GlcNAc
Summary of the method: as §1

[3] = target: Gal(b1-3)GlcNAc(b1-2)Man(a1-3)[Gal(b1-3)GlcNAc(b1-2)Man(a1-6)]Man(b1-4)GlcNAc(b1-4)GlcNAc
Summary of the method: as §1

[4] = target: Gal(b1-4)GalNAc(b1-3)[Fuc(a1-2)]Gal(b1-4)GlcNAc
Summary of the method: as §1

[5] = target: Gal(b1-4)GlcNAc(b1-2)Man(a1-3)[Gal(b1-4)GlcNAc(b1-2)Man(a1-6)]Man(b1-4)GlcNAc(b1-4)GlcNAc
Summary of the method: as §1

Gal3S(b1-4)GlcNAc = target: Gal3S(b1-4)GlcNAc
Summary of the method: as §1

Gal3S4S(b1-4)GlcNAc = target: Gal3S4S(b1-4)GlcNAc
Summary of the method: as §1

Glc(a1-6)Glc(a1-6)Glc = target: Glc(a1-6)Glc(a1-6)Glc
Summary of the method: as §1

GlcA(b1-3)GlcNAc = target: GlcA(b1-3)GlcNAc
Summary of the method: as §1

[6] = target: GlcNAc(b1-3)[GlcNAc(b1-6)]Gal(b1-4)GlcNAc
Summary of the method: as §1

[7] = target: GlcNAc(b1-3)[GlcNAc(b1-6)]GalNAc
Summary of the method: as §1

[8] = target: GlcNAc(b1-4)Gal(b1-4)GlcNAc
Summary of the method: as §1

Kdn(a2-3)Gal(b1-4)GlcNAc = target: Kdn(a2-3)Gal(b1-4)GlcNAc
Summary of the method: as §1

[9] = target: Man(a1-2)Man(a1-2)Man(a1-6)[Man(a1-3)]Man
Summary of the method: as §1

[10] = target: Man(a1-2)Man(a1-6)[Man(a1-3)]Man(a1-6)[Man(a1-2)Man(a1-2)Man(a1-3)]Man
Summary of the method: as §1

[11] = target: Neu5Ac(a2-3)Gal(b1-3)GlcNAc(b1-3)Gal(b1-3)GlcNAc
Summary of the method: as §1

[12] = target: Neu5Ac(a2-3)Gal(b1-4)GlcNAc(b1-3)Gal(b1-4)GlcNAc(b1-3)Gal(b1-4)GlcNAc
Summary of the method: as §1

[13] = target: Neu5Ac(a2-3)Gal(b1-4)GlcNAc(b1-3)Gal(b1-4)[Fuc(a1-3)]GlcNAc
Summary of the method: as §1

[14] = target: Neu5Ac(a2-3)Gal(b1-4)[Fuc(a1-3)]GlcNAc
Summary of the method: as §1

[15] = target: Neu5Ac(a2-3)Gal6S(b1-4)[Fuc(a1-3)]GlcNAc
Summary of the method: as §1

[16] = target: Neu5Ac(a2-6)Gal(b1-4)GlcNAc(b1-2)Man(a1-3)[Gal(b1-4)GlcNAc(b1-2)Man(a1-6)]Man(b1-4)GlcNAc(b1-4)GlcNAc
Summary of the method: as §1

[17] = target: Neu5Ac(a2-6)Gal(b1-4)GlcNAc(b1-2)Man(a1-3)[Neu5Ac(a2-6)Gal(b1-4)GlcNAc(b1-2)Man(a1-6)]Man(b1-4)GlcNAc(b1-4)GlcNAc
Summary of the method: as §1

[18] = target: Neu5Ac(a2-6)Gal(b1-4)GlcNAc(b1-3)Gal(b1-4)[Fuc(a1-3)]GlcNAc(b1-3)Gal(b1-4)[Fuc(a1-3)]GlcNAc
Summary of the method: as §1

[19] = target: Neu5Gc(a2-3)Gal(b1-3)[Fuc(a1-4)]GlcNAc
Summary of the method: as §1

B1: BDCA2 ex-domain (Homo sapiens) (protein)
chain: MASHHHHHHIEGRGLNDIFEAQKIEWHESLVPRGSCPTPWTSFQSSCYFISTGMQSWTKSQKNCSVMGADLVVINTREEQDFIIQNLKRNSSYFLGLSDPGGRRHWQWVDQTPYNENVTFWHSGEPNNLDERCAIINFRSSEEWGWNDIHCHVPQKSICKMKKIY
Fuc(a1-2)Gal(b1-4)Glc
  glycan array binding signal (z-score): -0.318
[1]
  glycan array binding signal (z-score): -0.022
Fuc(a1-3)GlcNAc
  glycan array binding signal (z-score): -0.3
[2]
  glycan array binding signal (z-score): -0.204
Gal(a1-4)Gal(b1-4)Glc
  glycan array binding signal (z-score): 0.336
Gal(b1-3)Gal(b1-4)GlcNAc
  glycan array binding signal (z-score): -0.245
[3]
  glycan array binding signal (z-score): 8.6
[4]
  glycan array binding signal (z-score): -0.375
[5]
  glycan array binding signal (z-score): 13.2
Gal3S(b1-4)GlcNAc
  glycan array binding signal (z-score): -0.181
Gal3S4S(b1-4)GlcNAc
  glycan array binding signal (z-score): 1.81
Glc(a1-6)Glc(a1-6)Glc
  glycan array binding signal (z-score): -0.187
GlcA(b1-3)GlcNAc
  glycan array binding signal (z-score): -0.1
[6]
  glycan array binding signal (z-score): -0.208
[7]
  glycan array binding signal (z-score): -0.347
[8]
  glycan array binding signal (z-score): 0.139
Kdn(a2-3)Gal(b1-4)GlcNAc
  glycan array binding signal (z-score): 0.619
[9]
  glycan array binding signal (z-score): -0.128
[10]
  glycan array binding signal (z-score): -0.559
[11]
  glycan array binding signal (z-score): -0.143
[12]
  glycan array binding signal (z-score): 1.33
[13]
  glycan array binding signal (z-score): 0.601
[14]
  glycan array binding signal (z-score): -0.385
[15]
  glycan array binding signal (z-score): -0.35
[16]
  glycan array binding signal (z-score): 2.93
[17]
  glycan array binding signal (z-score): -0.101
[18]
  glycan array binding signal (z-score): 0.319
[19]
  glycan array binding signal (z-score): -0.317
